Data from PubChem BioAssay (EPA / NIEHS).
Active and inactive are the calls of the source. The calls were made as follows: active = hit-call score of the fitted dose curve at least 0.9, where 1 is the maximum; inactive = score below 0.9.

Legend:
[1] = APR_HepG2_CellCycleArrest_24hr: Apredica 24-hour HepG2 Assay for Cell Cycle Arrest (AID 2282905); conditions: imaging, actives raise or lower the signal;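 also: cell cycle arrest scored as ratio of 2N to 4N nuclear DNA content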
Outline: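 After 24 h exposure at 0.39–200 uM in 0.5% DMSO, fixed cells received Hoechst 33342 staining. Imaging quantified per-nucleus DNA content; gain or loss fitted against DMSO controls.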

[2] = APR_HepG2_NuclearSize_24hr: Apredica 24-hour HepG2 Assay for Nuclear Size (AID 2282907); conditions: high-content imaging, actives raise or lower the signal
Outline: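 Nuclear size from Hoechst 33342-stained, formaldehyde-fixed HepG2 nuclei imaged by high-content microscopy, after 24 h dosing at ten concentrations from 0.39 to 200 uM in 0.5% DMSO; gain or loss relative to DMSO baseline.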

[3] = APR_HepG2_CellLoss_24hr: Apredica 24-hour HepG2 Assay for Cell Loss (AID 2282908); conditions: high-content imaging;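 as to AC50: fit in both directions so a hit may be cell loss or gain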
Outline: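 Nuclei stained with Hoechst 33342 after formaldehyde fixation (3.7%) were imaged at 20x to count cells. Exposure lasted 24 hr, at ten concentrations from 0.39 to 200 uM in duplicate, with 0.5% v/v DMSO. Fit bidirectional, relative to DMSO.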

[4] = APR_HepG2_MicrotubuleCSK_24hr: Apredica 24-hour HepG2 Assay for Microtubule CSK Stabilty (AID 2282909); conditions: HepG2 microtubule cytoskeleton imaging, actives raise or lower the signal
Outline: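 Fixed HepG2 cells were stained for alpha-tubulin and imaged after 24 hr exposure to ten concentrations spanning 0.39–200 uM in 0.5% DMSO. Signal change was fitted in both directions relative to DMSO; taxol was the positive control.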

[5] = APR_HepG2_MitoticArrest_24hr: Apredica 24-hour HepG2 Assay for Mitotic Arrest (AID 2282910); conditions: high-content imaging, actives raise or lower the signal
Outline: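 Treatment lasted 24 hr in the human HepG2 line at 0.39–200 uM, solvent held at 0.5% DMSO. Fixed cells were stained with Hoechst 33342 and anti-phospho-histone H3, imaged at 20x, and analysed by gain- or loss-of-signal fitting against DMSO.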

[6] = APR_HepG2_MitoMembPot_24hr: Apredica 24-hour HepG2 Assay for Mitochondrial Membrane Potential (AID 2282911); conditions: imaging, actives raise or lower the signal
Outline: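 HepG2 human liver cells were exposed 24 hr to compounds at 0.39–200 uM (final DMSO 0.5% v/v) in duplicate. MitoTracker Red CMXRos (250 nM, 30 min) was loaded before formaldehyde fixation; fluorescence was imaged by ArrayScan HCS and fitted bidirectionally versus DMSO.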

[7] = APR_HepG2_MitoMass_24hr: Apredica 24-hour HepG2 Assay for Mitochondrial Mass (AID 2282912); conditions: high-content imaging, actives raise or lower the signal
Outline: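 Endpoint is MitoTracker Red CMXRos (250 nM, 30 min, pre-fixation) intensity from 20x high-content imaging, nuclei located by Hoechst. Human HepG2 cells received ten concentrations from 0.39 to 200 uM in 0.5% DMSO for 24 hr, duplicate wells. Bidirectional fit relative to DMSO.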

[8] = APR_HepG2_p53Act_24hr: Apredica 24-hour HepG2 Assay for p53 Activation (AID 2282913); conditions: high-content imaging, actives raise or lower the signal;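 also: p53 protein immunofluorescence averaged per cell in HepG2 with Hoechst nuclei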
Outline: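 HepG2 cells exposed 24 hr to compounds at 0.39–200 uM (10 concentrations, duplicate), final DMSO 0.5% v/v. After formaldehyde fixation and Triton permeabilization, p53 was immunolabeled (sheep anti-p53, Cy5 secondary) with Hoechst 33342 nuclear counterstain, then imaged by high-content fluorescence microscopy.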

[9] = APR_HepG2_CellCycleArrest_72hr: Apredica 72-hour HepG2 Assay for Cell Cycle Arrest (AID 2282914); conditions: high-content imaging, actives raise or lower the signal
Outline: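 HepG2 cells were exposed to compounds at 0.39–200 uM (0.5% v/v DMSO final, duplicates) for 72 hr, fixed in 3.7% formaldehyde, permeabilized and stained with Hoechst 33342. Nuclear DNA content was quantified by high-content imaging; gain or loss of signal was fitted bidirectionally against DMSO.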

[10] = APR_HepG2_CellLoss_72hr: Apredica 72-hour HepG2 Assay for Cell Loss (AID 2282915); conditions: high-content imaging
Outline: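 HepG2 cells were exposed for 72 hr to compounds at 0.39–200 uM (ten concentrations, duplicate) in 0.5% v/v final DMSO. Nuclei were stained with Hoechst 33342 after 3.7% formaldehyde fixation, imaged at 20x, and counted; fits bidirectional versus DMSO.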

Measured: AC50

c1ccc2ccccc2c1
active: [9] 0.0357 µM | [10] 0.0736 µM
inactive: all other assays above

CN(C[C@@H](CC[N+]12CCC(C3CCCCC3)(CC1)CC2)c1ccc(Cl)c(Cl)c1)C(=O)c1cc(C(F)(F)F)cc(C(F)(F)F)c1
active: [3] 13.1 µM | [4] 34.3 µM | [5] 33.4 µM | [6] 1.27 µM | [7] 100 µM | [8] 18.3 µM | [10] 24.9 µM
inactive: [1] | [2] | [9]

c1ccc2n[nH]nc2c1
inactive: all assays above

O=c1c(-c2ccc(O)cc2)coc2cc(O)cc(O)c12
active: [1] 43.1 µM | [3] 32.6 µM | [6] 78.9 µM | [8] 70.7 µM | [9] 47.4 µM | [10] 42.9 µM
inactive: [2] | [4] | [5] | [7]

OC12N=C(c3ccccc3)SC1Cc1cc(Cl)ccc12 (stereo unspecified)
not listed: [8] | [10]
inactive: all other assays above

Cc1occc1C(=O)Nc1ccc(C(=O)N2CCC(F)(F)/C(=C\C(=O)N3CCC(N4CCCCC4)CC3)c3ccccc32)cc1
active: [1] 34.9 µM | [3] 16.2 µM
not listed: [10]
inactive: all other assays above

COc1cccc([C@H](O)C2CCN(CCc3ccc(F)cc3)CC2)c1OC
active: [1] 75.2 µM
not listed: [8] | [10]
inactive: all other assays above

CO[C@H]1/C=C/O[C@@]2(C)Oc3c(C)c(O)c4c(O)c(c(/C=N/N5CCN(C)CC5)c(O)c4c3C2=O)NC(=O)/C(C)=C\C=C\[C@H](C)[C@H](O)[C@@H](C)[C@@H](O)[C@@H](C)[C@H](OC(C)=O)[C@@H]1C
not listed: [10]
inactive: all other assays above

O=C(OCCCCCCOC(=O)c1ccccc1)c1ccccc1
not listed: [10]
inactive: all other assays above

O=c1ccc2ccccc2o1
not listed: [10]
inactive: all other assays above

O=CCCCC=O
not listed: [10]
inactive: all other assays above

O=C(Nc1ccc(Cl)cc1)Nc1ccc(Cl)c(Cl)c1
active: [1] 7.09 µM | [3] 4.01 µM | [6] 13.8 µM | [8] 3.93 µM | [9] 16.6 µM
inactive: [2] | [4] | [5] | [7]

Cc1oc2c(NC(=O)c3c(Cl)cccc3Cl)cccc2c1C(C)(C)O
inactive: all assays above

O=C(O)c1ccccc1C(=O)OCc1ccccc1
not listed: [10]
inactive: all other assays above

Cc1ccc2oc(CN(Cc3ccccc3)C(=O)Nc3c(F)cc(F)cc3F)c(-c3ccc(Cl)cc3)c2c1
not listed: [10]
inactive: all other assays above

NCc1cccc(C2CCN(C(=O)c3ccc(C#Cc4ccccc4F)o3)CC2)c1
active: [3] 17.7 µM | [4] 61.3 µM | [5] 18.6 µM | [6] 18.4 µM | [8] 16.4 µM
inactive: [1] | [2] | [7] | [9]

O=C=NCCCCCCN=C=O
not listed: [10]
inactive: all other assays above

Clc1ccccc1C(c1ccccc1)(c1ccccc1)n1ccnc1
inactive: [1] | [6] | [7] | [8]
active: [2] 72.3 µM | [3] 20.3 µM | [4] 30.7 µM | [5] 31.6 µM | [9] 13.8 µM | [10] 18.9 µM

CCCOC(=O)c1cc(O)c(O)c(O)c1
active: [8] 38.1 µM | [9] 46.2 µM | [10] 8.44 µM
inactive: all other assays above

CCCCCCCCOC(=O)c1cc(O)c(O)c(O)c1
inactive: [2] | [7]
active: [1] 14.8 µM | [3] 90 µM | [4] 171 µM | [5] 50.8 µM | [6] 13.5 µM | [8] 43.3 µM | [9] 8.95 µM

COCC(C)OCC(C)OCC(C)O (stereo unspecified)
not listed: [10]
inactive: all other assays above

CC[C@H](NC(=O)c1cc(F)ccc1NS(=O)(=O)c1cccc2cccnc12)c1ccccc1
active: [6] 105 µM
not listed: [10]
inactive: all other assays above

Cc1cc2c(cc1C(F)(F)F)N(C(=O)Nc1ccc(Oc3cccnc3C)nc1)CC2
active: [1] 2.58 µM | [3] 50.2 µM | [4] 43.6 µM | [5] 56.2 µM | [8] 45.7 µM
inactive: [2] | [6] | [7] | [9]

CC(C)(O)c1ccc(CNC(=O)c2cccnc2Oc2ccc3nonc3c2)cc1
inactive: all assays above

NC(=O)c1nc(-c2cccc(-c3cc(F)ccc3OCC(F)(F)C(F)(F)F)c2)n[nH]1
active: [3] 127 µM | [5] 101 µM | [7] 160 µM | [9] 104 µM | [10] 91.9 µM
inactive: [1] | [2] | [4] | [6] | [8]

O=C(O)c1ccccc1-n1cc(C(=O)O)c(=O)c2cc(Nc3c(F)cc(F)cc3Cl)c(Cl)cc21
inactive: all assays above

CCN(Cc1cccc(S(=O)(=O)O)c1)c1ccc(C(=C2C=CC(=[N+](CC)Cc3cccc(S(=O)(=O)O)c3)C=C2)c2ccccc2S(=O)(=O)[O-])cc1
not listed: [10]
inactive: all other assays above

c1ccc(C[n+]2cccc3ccccc32)cc1
inactive: [2] | [5] | [8]
active: [1] 178 µM | [3] 115 µM | [4] 100 µM | [6] 32.8 µM | [7] 167 µM | [9] 36.8 µM | [10] 54.8 µM

CCCCCCCCOc1ccc(C(=O)c2ccccc2)c(O)c1
active: [1] 103 µM | [9] 164 µM
not listed: [10]
inactive: all other assays above

CCCC(=O)OCCC(C)C
inactive: all assays above

CCCCCCCCCCCO
active: [3] 103 µM | [5] 104 µM | [6] 110 µM | [8] 107 µM | [10] 107 µM
inactive: all other assays above

CN(C)C(=O)C1(N2CCCCC2)CCN(CC[C@@]2(c3ccc(Cl)c(Cl)c3)CN(C(=O)c3ccccc3)CCO2)CC1
active: [2] 20.9 µM | [3] 15.7 µM | [4] 65.2 µM | [5] 13.1 µM | [7] 7.74 µM | [8] 22.9 µM | [9] 67.3 µM
inactive: [1] | [6]

CCCCOC(=O)c1ccc(O)cc1
inactive: all assays above

COc1ccc2cc(S(=O)(=O)N[C@H](CC(=O)N[C@H](Cc3ccc(CN4[C@H](C)CCC[C@@H]4C)cc3)C(=O)N(C)C(C)C)c3ccc4c(c3)OCO4)ccc2c1
active: [2] 28.7 µM | [3] 39.6 µM | [4] 7.6 µM | [5] 16 µM | [7] 12.7 µM | [8] 20.4 µM
inactive: [1] | [6] | [9]

Oc1ccccc1
not listed: [8] | [10]
inactive: all other assays above

CN1C(=O)N(c2ccccc2Br)Cc2cnc(Nc3ccc4c(c3)OCC(CO)O4)nc21 (stereo unspecified)
inactive: [2] | [4] | [7]
active: [1] 8.95 µM | [3] 3.7 µM | [5] 2.93 µM | [6] 105 µM | [8] 4 µM | [9] 5.09 µM | [10] 6.32 µM
